Bioassay records deposited in PubChem BioAssay by several laboratories.
Jurkat NFkB inh: inhibitors of the PMA/ionomycin-induced NF-kB reporter in Jurkat cells. inhibition, % at 4 µM. PMA/ionomycin-induced NF-kB luciferase reporter, luminescence. AID 435003. hit rate 0.53% among 330,000; in the data active = inhibition above about 50%
697 NFkB inh: lowers PMA/ionomycin-induced NF-kB signal in 697 B cells. 697 B-cell NF-kB luciferase reporter, 16 h. hit rate 0.33% among 330,000. inhibition, % at 4 µM; in the data active = inhibition above about 35%
Gli-Sufu antag: antagonists of Gli-Sufu signaling. Sufu-KO-LIGHT fibroblasts, Gli luciferase reporter luminescence. inhibition, % at 5 µM. hit rate 0.74% among 340,000;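 active = inhibition above about 55%, limit read from the data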;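 note: 0% = DMSO-treated cells and 100% = wells with medium but no cells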
Mdm2-MdmX inh: human Mdm2/MdmX binding inhibition; O15151+Q00987; SaOS-2 split-luciferase Mdm2/MdmX complementation, luminescence; inhibition, % at 8 µM; hit rate 3% among 330,000;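 active = inhibition of at least 50% at 8 µM in the primary screen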
Target sequence (O15151 whole entry, looked up): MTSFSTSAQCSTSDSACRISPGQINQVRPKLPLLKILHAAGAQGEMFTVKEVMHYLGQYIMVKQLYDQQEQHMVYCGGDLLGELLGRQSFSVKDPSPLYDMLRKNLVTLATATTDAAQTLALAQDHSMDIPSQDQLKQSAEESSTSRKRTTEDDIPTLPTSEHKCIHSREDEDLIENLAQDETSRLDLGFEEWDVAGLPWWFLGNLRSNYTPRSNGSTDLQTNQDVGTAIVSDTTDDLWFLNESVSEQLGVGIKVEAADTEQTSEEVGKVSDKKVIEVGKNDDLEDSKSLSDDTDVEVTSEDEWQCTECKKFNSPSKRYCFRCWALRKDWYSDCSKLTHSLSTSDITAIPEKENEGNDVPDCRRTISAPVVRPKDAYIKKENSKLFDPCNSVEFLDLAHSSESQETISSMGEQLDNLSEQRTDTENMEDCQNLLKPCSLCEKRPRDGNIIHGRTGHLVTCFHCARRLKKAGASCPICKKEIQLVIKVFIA
Target sequence (Q00987 whole entry, looked up): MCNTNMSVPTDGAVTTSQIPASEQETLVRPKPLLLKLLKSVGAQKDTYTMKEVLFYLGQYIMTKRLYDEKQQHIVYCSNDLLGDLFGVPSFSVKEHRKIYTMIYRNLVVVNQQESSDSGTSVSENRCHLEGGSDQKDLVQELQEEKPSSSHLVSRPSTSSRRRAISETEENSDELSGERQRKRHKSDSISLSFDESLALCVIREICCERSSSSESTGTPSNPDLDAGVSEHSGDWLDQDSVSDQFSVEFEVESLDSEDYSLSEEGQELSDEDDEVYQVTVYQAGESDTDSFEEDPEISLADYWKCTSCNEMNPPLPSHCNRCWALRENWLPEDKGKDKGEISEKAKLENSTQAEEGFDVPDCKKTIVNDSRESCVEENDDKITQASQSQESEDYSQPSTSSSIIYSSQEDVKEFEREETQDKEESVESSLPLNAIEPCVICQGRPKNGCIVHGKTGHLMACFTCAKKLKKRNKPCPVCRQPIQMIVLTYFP
Beta apoptosis: beta cell apoptosis inhibition. protection from apoptosis, % (no concentration beside the values). hit rate 0.8% among 300,000. INS-1E cytokine-induced death, ATP luminescence, 48 h; percent of positive-control rescue, neutral wells zero. AID 435005;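 active = Every replicate reaches about 75%, or at least half do and their mean reaches it too, limit read from the data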;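 note: 0% = cytokine-treated negative control wells and 100% = positive control rescue; higher means more ATP so stronger rescue from cytokine killing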
Mdm2 MdmX conf: human Mdm2/MdmX binding inhibition, confirmed; luminescent assay; inhibition, % at 8 µM; hit rate 55% among 10,000; shares compounds with Mdm2-MdmX inh; in the data active = inhibition above about 40%
Full FLuc ctr: inhibits full-length luciferase, flagging false Mdm2/MdmX hits | SaOS-2 full-length luciferase counterscreen, luminescence | shares compounds with Mdm2-MdmX inh | inhibition, % at 8 µM | AID 504607 | hit rate 77% among 6,200;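 active = mean inhibition at 8 µM reaching about 37%, which flags the compound as non-specific, limit read from the data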;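 note: p53-null SaOS-2 cells with luciferase driven by a doxycycline-inducible promoter; compound on cells about two nights before reading with doxycycline added after day one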
* hit, by the source's call. Rows were chosen to be rich in hits. Some 4% of all compounds tested hit in one or more screens of this group.

`C/C(=N\Nc1nc(C)cc(-c2ccccc2)n1)c1ccc(C)o1` gave Jurkat NFkB inh -12, 697 NFkB inh 15, Gli-Sufu antag 1, Mdm2-MdmX inh 8 and Beta apoptosis 20.
Screening Cc1c(NS(=O)(=O)c2cc(C(=O)OCC(=O)N3CCC(C)CC3)ccc2Cl)c(=O)n(-c2ccccc2)n1C returned Jurkat NFkB inh -13, 697 NFkB inh 10, Gli-Sufu antag -12, Mdm2-MdmX inh 15 and Beta apoptosis 1.
For Cc1ccc(C)c(NC(=O)Cn2nnc(C(=O)NCc3cccs3)c2N)c1 the results were Jurkat NFkB inh 33, 697 NFkB inh -21, Gli-Sufu antag -8, Mdm2-MdmX inh 65*, Beta apoptosis 0 and Mdm2 MdmX conf 12.
Cc1cccc[n+]1CCCCCCCCCC[n+]1ccccc1C was read as Jurkat NFkB inh 6, 697 NFkB inh 11, Gli-Sufu antag 19, Mdm2-MdmX inh 1 and Beta apoptosis 5.
Screening Cc1cc(C(=O)COC(=O)c2cccnc2Cl)c(C)n1CC1CCCO1 (centres undefined) returned Jurkat NFkB inh -90, 697 NFkB inh -145, Gli-Sufu antag 41, Mdm2-MdmX inh 79*, Beta apoptosis 8, Mdm2 MdmX conf 82* and Full FLuc ctr 97*.
For O=C(c1ccco1)N1N=C(c2ccco2)CC1c1ccc(Cl)cc1Cl (centres undefined) the results were Jurkat NFkB inh -4, 697 NFkB inh 19, Gli-Sufu antag -6, Mdm2-MdmX inh -1 and Beta apoptosis 2.
COc1ccc(-c2csc(NC(=O)c3ccccc3NS(=O)(=O)c3ccc(F)c(F)c3)n2)cc1 was read as Jurkat NFkB inh 16, 697 NFkB inh -8, Gli-Sufu antag 75*, Mdm2-MdmX inh 90*, Beta apoptosis 87*, Mdm2 MdmX conf 91* and Full FLuc ctr 22.
`CCCCC1(Cc2ccc([N+](=O)[O-])cc2)C(=O)N(c2ccccc2)N(c2ccccc2)C1=O` gave Jurkat NFkB inh 13, 697 NFkB inh 6, Gli-Sufu antag 41, Mdm2-MdmX inh 97*, Beta apoptosis 101*, Mdm2 MdmX conf 97* and Full FLuc ctr 47*.
`Cc1csc(CNc2ncnc3ccc(-c4ccoc4)cc23)c1` gave Jurkat NFkB inh 21, 697 NFkB inh -35, Gli-Sufu antag -47, Mdm2-MdmX inh 76*, Beta apoptosis -12, Mdm2 MdmX conf 74* and Full FLuc ctr 54*.
For CCCCCCCCCCOC(=O)Cn1c(COc2ccccc2C)[n+](C)c2ccccc21 the results were Jurkat NFkB inh 45, 697 NFkB inh 30, Gli-Sufu antag 85*, Mdm2-MdmX inh 89*, Beta apoptosis 110*, Mdm2 MdmX conf 69* and Full FLuc ctr 17.
Screening N#CC1=C(N)SC(N)=C(C#N)C1c1cccc(O)c1 returned Jurkat NFkB inh -6, 697 NFkB inh -5, Gli-Sufu antag -5, Mdm2-MdmX inh -18 and Beta apoptosis -2.
`O=C(COc1ccccc1Cl)NNC(=O)c1ccc2nc[nH]c2c1` gave Jurkat NFkB inh 12, 697 NFkB inh 18, Gli-Sufu antag 6, Mdm2-MdmX inh 10 and Beta apoptosis -6.
`CC#CCN1c2ccccc2[C@]23C[C@@H](C(=O)OC)N(C(=O)c4ccc(Br)cc4)C2=NC(C(=O)OC)=C(C(=O)OC)[C@H]13` gave Jurkat NFkB inh 4, 697 NFkB inh 13, Gli-Sufu antag 0, Mdm2-MdmX inh 96*, Beta apoptosis -5, Mdm2 MdmX conf 76* and Full FLuc ctr 68*.
Screening COc1cccc(-c2cc(C(=O)Nc3ccc(N(C)C(C)=O)cc3)c3cc(Br)ccc3n2)c1 returned Jurkat NFkB inh 3, 697 NFkB inh 17, Gli-Sufu antag 7, Mdm2-MdmX inh 62*, Beta apoptosis 15 and Mdm2 MdmX conf 1.
`C/C(=N\NC(=O)CCCNc1ccc(C)cc1)c1ccccn1` gave Jurkat NFkB inh -7, 697 NFkB inh 12, Gli-Sufu antag -3, Mdm2-MdmX inh 62*, Beta apoptosis 54, Mdm2 MdmX conf 55* and Full FLuc ctr 47*.
Screening COc1ccc(N2CCCn3c2nc2c3c(=O)n(Cc3ccc(C)cc3)c(=O)n2C)c(OC)c1 returned Jurkat NFkB inh -1, 697 NFkB inh -10, Gli-Sufu antag 6, Mdm2-MdmX inh 15 and Beta apoptosis 13.
Screening COc1ccc(C2c3ccc4ccccc4c3Oc3ncn(CCO)c(=N)c32)cc1OC (centres undefined) returned Jurkat NFkB inh -15, 697 NFkB inh 12, Gli-Sufu antag 10, Mdm2-MdmX inh 58*, Beta apoptosis 4 and Mdm2 MdmX conf 33.
Screening COc1cc(CNCCc2c[nH]c3ccccc23)ccc1OCc1ccccc1F returned Jurkat NFkB inh -11, 697 NFkB inh -11, Gli-Sufu antag -5, Mdm2-MdmX inh 90*, Beta apoptosis 21 and Mdm2 MdmX conf 18.
O=C(NN=Cc1c(F)c(F)c(F)c(F)c1F)c1ccc(NS(=O)(=O)c2cccs2)cc1 was read as Jurkat NFkB inh -5, 697 NFkB inh 8, Gli-Sufu antag -5, Mdm2-MdmX inh 53*, Beta apoptosis -6 and Mdm2 MdmX conf -16.
`CCOc1ncccc1C(=O)Nc1ccc(C(=O)Nc2ccc(OC)cc2)cc1` gave Jurkat NFkB inh -2, 697 NFkB inh 4, Gli-Sufu antag 4, Mdm2-MdmX inh 72*, Beta apoptosis 4 and Mdm2 MdmX conf 22.
CCOCCCn1c(=S)[nH]c2cc(C(=O)NCc3ccc(F)cc3)ccc2c1=O was read as Jurkat NFkB inh -5, 697 NFkB inh -38, Gli-Sufu antag 5, Mdm2-MdmX inh 9 and Beta apoptosis 4.
Screening Cc1ccc(C(=O)C[n+]2ccc3ccccc3c2)cc1 returned Jurkat NFkB inh 0, 697 NFkB inh -5, Gli-Sufu antag 14, Mdm2-MdmX inh 17 and Beta apoptosis 3.
`COc1ccc(CNC(=O)C2=CC(c3ccc(C)cc3)=NS(=O)(=O)N2C)cc1` gave Jurkat NFkB inh 16, 697 NFkB inh 15, Gli-Sufu antag -2, Mdm2-MdmX inh 13 and Beta apoptosis -6.
For CCOc1ccc(NC(=NCc2ccc3c(c2)OCO3)SC2CC(=O)N(c3ccc(OCC)cc3)C2=O)cc1 (centres undefined) the results were Jurkat NFkB inh 5, 697 NFkB inh -15, Gli-Sufu antag 27, Mdm2-MdmX inh 66*, Beta apoptosis 19, Mdm2 MdmX conf 63* and Full FLuc ctr 65*.
O=C(Nc1nc2ccccc2[nH]1)c1cc(F)cc(F)c1 was read as Jurkat NFkB inh -141, 697 NFkB inh -152, Gli-Sufu antag -113, Mdm2-MdmX inh -60 and Beta apoptosis 24.
